Measurements taken from PubChem BioAssay (NCI).
This is part of a sample that, as a whole, favours compounds with a hit. Of some 83,000 tested, about 20% had one in any assay.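 Growth was measured after 48 h exposure to one concentration of compound in 96-well plates. Values under 10 count as active.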 Active and inactive are the calls of the source.

Experiments:
Assay in all cases: NCI-60 one-dose screen, 48 h (100 = growth as untreated, 0 = no growth, -100 = all killed)
Details in all cases: 10 µM unless noted
SK-MEL-2 melanoma = test system: SK-MEL-2 melanoma
EKVX NSCLC = test system: EKVX NSCLC
SN12C renal = test system: SN12C renal
UO-31 renal = test system: UO-31 renal
TK-10 renal = test system: TK-10 renal
ACHN renal = test system: ACHN renal
CAKI-1 renal = test system: CAKI-1 renal
A498 renal = test system: A498 renal
CCRF-CEM leukemia = test system: CCRF-CEM leukemia
MOLT-4 leukemia = test system: MOLT-4 leukemia

Measured: growth

O=C(CSc1nnc(-c2ccc(Cl)cc2)n1-c1ccccc1)Nc1ccc(Cl)cc1
inactive: SK-MEL-2 melanoma 87.3% | EKVX NSCLC 49.7% | SN12C renal 16.3% | UO-31 renal 12% | CAKI-1 renal 50.9% | A498 renal 41.4% | CCRF-CEM leukemia 53.9% | MOLT-4 leukemia 84.6%
active: TK-10 renal -6.39% | ACHN renal -2.97%

Cc1ccc(C(=O)Nc2ccc(CNCCN3CCOCC3)c(C(F)(F)F)c2)cc1C#Cc1cnc2cccnn12
active: SK-MEL-2 melanoma -7.32% | A498 renal -1.13% | MOLT-4 leukemia 4.38%
inactive: EKVX NSCLC 41.2% | SN12C renal 26.5% | UO-31 renal 19% | TK-10 renal 51.4% | ACHN renal 22.8% | CAKI-1 renal 17.2% | CCRF-CEM leukemia 10.1%

CC(C)(C)c1cc(NC(=O)Nc2ccc(-c3cn4c5c(sc4n3)CCc3c[nH]cc3-5)cc2)no1
inactive: EKVX NSCLC 32.9% | SN12C renal 44.2% | TK-10 renal 65.2% | ACHN renal 21.2% | CAKI-1 renal 13.9% | CCRF-CEM leukemia 15.1%
active: SK-MEL-2 melanoma -11.7% | UO-31 renal 7.92% | A498 renal -17.9% | MOLT-4 leukemia -10.8%

O=C(Nc1cccc(C(F)(F)F)c1)N1CCN(c2cc(-c3cn(-c4ccccc4)nc3-c3cccc(O)c3)ccn2)CC1
inactive: SK-MEL-2 melanoma 43.7% | EKVX NSCLC 42% | SN12C renal 49% | UO-31 renal 25.3% | TK-10 renal 63.3% | ACHN renal 39.2% | CAKI-1 renal 51.8% | A498 renal 49.4% | CCRF-CEM leukemia 21.5% | MOLT-4 leukemia 18.9%

COc1ccc(Cn2cc(C#N)c(N)c2C(C)=O)cc1
inactive: SK-MEL-2 melanoma 106% | EKVX NSCLC 104% | SN12C renal 89.8% | UO-31 renal 95.9% | TK-10 renal 99.8% | ACHN renal 103% | CAKI-1 renal 93.6% | A498 renal 83.9% | CCRF-CEM leukemia 94.7% | MOLT-4 leukemia 101%

CN(C)CCCOc1ccc(C(=C(c2ccccc2)C2CCCC2)c2ccc(OCCCN(C)C)cc2)cc1
active: SK-MEL-2 melanoma -94.3% | EKVX NSCLC -82.2% | SN12C renal -82.2% | UO-31 renal -96.8% | TK-10 renal -93% | ACHN renal -94.5% | CAKI-1 renal -79.3% | A498 renal -82.4% | CCRF-CEM leukemia -35.2% | MOLT-4 leukemia -58%

Cn1c2nc3ccccc3c-2cc2ccccc21
inactive: SK-MEL-2 melanoma 105% | EKVX NSCLC 42.5% | SN12C renal 33.7% | UO-31 renal 13.9% | TK-10 renal 103% | ACHN renal 21.2% | CAKI-1 renal 18.9% | A498 renal 21.3% | CCRF-CEM leukemia 50.8% | MOLT-4 leukemia 21.5%

COc1ccc(-c2nc(C#N)c(N3CCC(S(=O)(=O)N4CCOCC4)CC3)o2)cc1
inactive: SK-MEL-2 melanoma 102% | EKVX NSCLC 105% | SN12C renal 99.5% | UO-31 renal 89.1% | TK-10 renal 131% | ACHN renal 97.8% | CAKI-1 renal 92.9% | A498 renal 100% | CCRF-CEM leukemia 101% | MOLT-4 leukemia 98.3%

CCN(CC)S(=O)(=O)c1ccc(-c2nc(C(Cl)Cl)nc3cc(C)nn23)cc1
inactive: SK-MEL-2 melanoma 89.4% | EKVX NSCLC 25.8% | SN12C renal 58.6% | UO-31 renal 46.4% | TK-10 renal 79.4% | CAKI-1 renal 29.6% | A498 renal 74.8% | CCRF-CEM leukemia 48.9% | MOLT-4 leukemia 36.1%
active: ACHN renal 8.7%

O=C(CCCCCCN1CC(=O)N2[C@@H](C3CC3)c3[nH]c4ccccc4c3C[C@H]2C1=O)NO
inactive: SK-MEL-2 melanoma 76.5% | EKVX NSCLC 85.7% | SN12C renal 79% | UO-31 renal 70.1% | TK-10 renal 79.2% | ACHN renal 67.6% | CAKI-1 renal 69.3% | A498 renal 98.8% | CCRF-CEM leukemia 19.9% | MOLT-4 leukemia 16%

COC(=O)c1ccc(NC2=C(Cl)C(=O)C(C)=C(C)C2=O)cc1
active: CCRF-CEM leukemia 9.06% | MOLT-4 leukemia 9.07%
inactive: SK-MEL-2 melanoma 69.1% | EKVX NSCLC 53.2% | SN12C renal 80.2% | UO-31 renal 65.1% | TK-10 renal 112% | ACHN renal 63.2% | CAKI-1 renal 43.3% | A498 renal 58.6%

CC(C)NC(=O)c1cc(-c2ccc(NC(=O)Nc3ccc(F)cc3)cc2)nc2cccnc12
inactive: SK-MEL-2 melanoma 120% | EKVX NSCLC 102% | SN12C renal 103% | UO-31 renal 92.8% | TK-10 renal 110% | ACHN renal 103% | CAKI-1 renal 95% | A498 renal 107% | CCRF-CEM leukemia 112% | MOLT-4 leukemia 133%

O=C1C(SCc2ccccc2)=C(Cl)CN1c1ccc(Cl)cc1
active: UO-31 renal -88.1%
inactive: SK-MEL-2 melanoma 79.9% | EKVX NSCLC 106% | SN12C renal 100% | TK-10 renal 111% | ACHN renal 98.1% | CAKI-1 renal 90.7% | A498 renal 114% | CCRF-CEM leukemia 70.8% | MOLT-4 leukemia 68%

CCNC(=O)Oc1ccc(/C(=C(/C)c2ccc(OC)cc2)c2ccc(OCCN3CCCCCC3)cc2)cc1
active: UO-31 renal 0.828%
inactive: SK-MEL-2 melanoma 83.4% | EKVX NSCLC 69.7% | SN12C renal 59.4% | TK-10 renal 116% | ACHN renal 61.3% | CAKI-1 renal 14.5% | A498 renal 54.8% | CCRF-CEM leukemia 36.8% | MOLT-4 leukemia 17.2%

O=C(Nc1ccc(Cl)c(C(F)(F)F)c1)Nc1ccc2c(ccn2C(=O)c2cccc(F)c2)c1
inactive: SK-MEL-2 melanoma 45.3% | EKVX NSCLC 30% | SN12C renal 42.9% | UO-31 renal 35.6% | TK-10 renal 45.9% | ACHN renal 17.7% | CAKI-1 renal 29.1% | CCRF-CEM leukemia 15.8% | MOLT-4 leukemia 10.9%

Cc1ccc(S(=O)(=O)NCCCNc2nccc(-c3[nH]c(-c4ccccc4)nc3-c3ccc(F)c(O)c3)n2)cc1
inactive: SK-MEL-2 melanoma 24.8% | EKVX NSCLC 94.9% | SN12C renal 99.2% | UO-31 renal 115% | TK-10 renal 134% | ACHN renal 85.8% | CAKI-1 renal 90.7% | CCRF-CEM leukemia 39.7% | MOLT-4 leukemia 39.2%

CN1CCN(Cc2ccc(NC(=O)c3cncc(C#Cc4cnc5ccc(N6CCOCC6)nn45)c3)cc2C(F)(F)F)CC1
active: SK-MEL-2 melanoma -88.3% | EKVX NSCLC -47.5% | SN12C renal -22.1% | UO-31 renal -81.2% | TK-10 renal -64.3% | ACHN renal -97.8% | CAKI-1 renal -50.3% | A498 renal -94.3% | CCRF-CEM leukemia -2.39% | MOLT-4 leukemia 0.376%

COc1cc2oc(-c3cccc(NC(=O)[C@@H](N)C(C)C)c3)cc(=O)c2c(OC)c1OC
inactive: SK-MEL-2 melanoma 102% | EKVX NSCLC 98.4% | SN12C renal 101% | UO-31 renal 76.3% | TK-10 renal 97.7% | ACHN renal 100% | CAKI-1 renal 91.1% | CCRF-CEM leukemia 97.9% | MOLT-4 leukemia 99.9%

Cc1ccc(/C=N/Nc2nc(Nc3ccccc3)nc(Nc3ccc(S(N)(=O)=O)cc3)n2)cc1
inactive: SK-MEL-2 melanoma 77.8% | EKVX NSCLC 78.1% | SN12C renal 82.5% | UO-31 renal 68.1% | TK-10 renal 94.5% | ACHN renal 61.2% | CAKI-1 renal 61% | A498 renal 54.7% | CCRF-CEM leukemia 42% | MOLT-4 leukemia 40.4%

C#CCOc1cccc(/C(N)=N/C(N)=N/c2nc3ccccc3s2)c1
inactive: SK-MEL-2 melanoma 103% | EKVX NSCLC 73.8% | SN12C renal 66% | UO-31 renal 91.8% | TK-10 renal 148% | ACHN renal 81.4% | CAKI-1 renal 73.5% | A498 renal 122% | CCRF-CEM leukemia 76.5% | MOLT-4 leukemia 71.8%

CCOC(=O)c1cccc(NC2=C(Cl)C(=O)c3nc(C)ccc3C2=O)c1
inactive: SK-MEL-2 melanoma 105% | EKVX NSCLC 92.1% | SN12C renal 95.5% | UO-31 renal 93.1% | TK-10 renal 119% | ACHN renal 96.1% | CAKI-1 renal 108% | CCRF-CEM leukemia 15% | MOLT-4 leukemia 48.5%

O=C(CCCCCCNC(=O)C(O)(O)C(F)(F)F)Nc1ncc(-c2ccc(Br)cc2)s1
active: SK-MEL-2 melanoma -27.3% | SN12C renal 0.547% | UO-31 renal -26.1% | TK-10 renal -20.2% | ACHN renal -32.1% | CAKI-1 renal -32.8% | A498 renal -41.2% | MOLT-4 leukemia 4.21%
inactive: EKVX NSCLC 21.5% | CCRF-CEM leukemia 18.4%

COC(=O)c1cccc(NC2=CC(=O)C(C)=C(C)C2=O)c1
inactive: SK-MEL-2 melanoma 101% | EKVX NSCLC 100% | SN12C renal 93.3% | UO-31 renal 94.5% | TK-10 renal 133% | ACHN renal 100% | CAKI-1 renal 86.5% | A498 renal 78.7% | CCRF-CEM leukemia 52.8% | MOLT-4 leukemia 40%

CC(=O)N1N=C(c2cc3ccccc3oc2=O)CC1c1cn(-c2ccccc2)nc1-c1ccc(C)cc1 (stereo not given)
inactive: SK-MEL-2 melanoma 108% | EKVX NSCLC 98.3% | SN12C renal 98.8% | UO-31 renal 83.2% | TK-10 renal 105% | ACHN renal 97.8% | CAKI-1 renal 92% | CCRF-CEM leukemia 102% | MOLT-4 leukemia 108%

Cc1c(C(=O)/C=C/c2ccc(Cl)cc2)nnn1-c1ccc2oc(=O)ccc2c1
inactive: SK-MEL-2 melanoma 110% | EKVX NSCLC 91.2% | SN12C renal 92.3% | UO-31 renal 73.4% | TK-10 renal 104% | ACHN renal 94.6% | CAKI-1 renal 88.6% | A498 renal 103% | CCRF-CEM leukemia 92.3% | MOLT-4 leukemia 98.9%
